Assay results reported in PubChem BioAssay.
“And” between values parts separate entries of the source, which are not always exact repeats. Equal values may be shown once. The source made the active and inactive calls.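 How the source made its calls, unless noted: active means compounds whose cell count with miR-34 switched on is under 0.7 times the count with it off; inactive means the rest.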

Experiments:
[1] = sensitizers of A549 cells to miR-34 induction, primary screen, imaging, A549 dox-inducible miR-34, nuclei and caspase counts (AID 1347080); conditions: A549 miR-34 inducible, Hoechst nuclei count, 48 h
[2] = survival rescue of mitochondrial mutant cells in low glucose, primary screen, MELAS cybrids, Rieske KO mouse fibroblasts, CellTiter-Glo (AID 1508586;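 active means mean z-score across replicates of 1.96 or higher in either the MELAS or the Rieske mutant cell line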;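 further: z relative to plate mean and SD of compound and empty wells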)
[3] = viability rescue of complex I mutant cybrids, primary screen, cell-based, galactose medium, ATP luminescence (AID 1645843;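 active means z-score of at least 1.8 in each of two replicates, scored against plate mean and spread of sample wells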;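 further: positive z means more ATP and so rescue of galactose-driven cybrid death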); conditions: complex I mutant cybrid cells, 72 h, stronger effect = higher value
[4] = hESC survival regulators, cell-based (AID 493140; call rule not given here;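 further: cells exposed to compounds for four days before counting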); conditions: human embryonic stem cell survival screen; stronger effect = higher value
[5] = liver-stage malaria parasite growth inhibition, primary screen, cell-based, HepG2, luciferase luminescence, HepG2 viability (AID 624349; in the data active means parasite load remaining mostly below about 12%, no sharp cut-off; inactive means mostly above about 10%;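 further: 100% = mean of DMSO negative control wells on the same plate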); conditions: P. berghei liver stage in HepG2, luciferase luminescence, concentration not given here; parasite load remaining: stronger effect = lower value; viability: measured here: HepG2 viability without parasites
[6] = stronger effect = lower value, cell number ratio, induced over uninduced
[7] = measured here: relative caspase fold change +Dox/-Dox
[8] = measured here: total cells with miR-34 induction, stronger effect = lower value
[9] = measured here: total cells without miR-34 induction
[10] = MELAS cybrid survival, CellTiter-Glo 48 h, stronger effect = higher value
[11] = Rieske KO mouse fibroblast survival, CellTiter-Glo 72 h

SMILES	fold change [1, 6]	fold change [1, 7]	cell count [1, 8]	cell count [1, 9]	z-score [2, 10]	z-score [2, 11]	z-score [3]	survival [4]	parasite load remaining [5]	viability [5]
Cc1nn(C)cc1-c1ccnc(N2CCCN(c3ccc(F)cc3)CC2)n1	0.74 (inactive)	1.79	3170	4290	-0.739	2.39	0.77 (inactive)	–	–	–
O=C(NCCCc1ccccc1)NC1CCCCC1	0.869 (inactive)	0.557	8240	9480	-0.491 (inactive)	-0.675	0.35 (inactive)	–	–	–
Cc1cc(-c2cnn(CC(=O)Nc3ccnn3Cc3ccccc3)c2)nc(N)n1	0.926 (inactive)	0.917	8320	8980	-0.562 (inactive)	0.0522	-0.58 (inactive)	–	–	–
CC1=C(CC(=O)O)c2cc(F)ccc2/C1=C/c1ccc(S(C)=O)cc1 (stereo not drawn)	0.93 (inactive)	1.38	9820	10600	-0.379 (inactive)	-0.389	0.615 (inactive)	19.2 (inactive)	88.6% (inactive) and 52.4% (inactive)	91.8% and 138%
CC(C)C[C@H](NC(=O)[C@@H](COC(C)(C)C)NC(=O)[C@H](Cc1ccc(O)cc1)NC(=O)[C@H](CO)NC(=O)[C@H](Cc1c[nH]c2ccccc12)NC(=O)[C@H](Cc1cnc[nH]1)NC(=O)[C@@H]1CCC(=O)N1)C(=O)N[C@@H](CCCN=C(N)N)C(=O)N1CCC[C@H]1C(=O)NNC(N)=O	0.891 (inactive)	1.53	10600	11900	-0.533 (inactive)	-0.444	0.71 (inactive)	–	53.9% (inactive)	102%
CN1[C@@H](C[C@H](O)c2ccccc2)CCC[C@H]1CC(=O)c1ccccc1	0.934 (inactive)	1.15	9500	10200	-0.675 (inactive)	-0.32	0.205 (inactive)	–	53.1% (inactive)	128%
CC(C)C[C@@H](NC(=O)[C@H](Cc1ccccc1)NC(=O)c1cnccn1)B(O)O	1.12 (inactive)	1.54	1190	1060	-1.11 (inactive)	0.911	-2.25 (inactive)	–	-0.325% (inactive)	1%
CC(C)C[C@H](NC(=O)[C@@H](Cc1c[nH]c2ccccc12)NC(=O)[C@H](Cc1ccc(O)cc1)NC(=O)[C@H](CO)NC(=O)[C@H](Cc1c[nH]c2ccccc12)NC(=O)[C@H](Cc1cnc[nH]1)NC(=O)[C@@H]1CCC(=O)N1)C(=O)N[C@@H](CCCN=C(N)N)C(=O)N1CCC[C@H]1C(=O)NCC(N)=O	0.921 (inactive)	1.16	9400	10200	0.161 (inactive)	-0.118	0.68 (inactive)	–	20.9% (inactive)	68.5%
CNC(=C[N+](=O)[O-])NCCSCc1csc(CN(C)C)n1	0.834 (inactive) and 1.04 (inactive)	1.65 and 0.659	8750 and 8440	10500 and 8100	-0.241 (inactive)	-0.0279	0.825 (inactive)	4.67 (inactive)	–	–
N.N.O=C(O)CO.[Pt]	0.961 (inactive)	1.22	10100	10500	-0.923 (inactive)	-1.2	0.195 (inactive)	–	50.4% (inactive)	108%
CC(C)C[C@H]1C(=O)N2CCC[C@H]2[C@]2(O)O[C@](NC(=O)[C@@H]3C=C4c5cccc6[nH]c(Br)c(c56)CC4N(C)C3)(C(C)C)C(=O)N12 (stereo partly drawn)	0.897 (inactive) and 0.925 (inactive)	1.56 and 1.14	7190 and 8820	8020 and 9530	-0.909 (inactive)	0.597	0.045 (inactive)	–	20.7% (inactive) and 22.3% (inactive)	50% and 138%
